# Assay outcomes (PubChem BioAssay)
# DT40 TDP1 no CPT = qHTS for Inhibitors of human tyrosyl-DNA phosphodiesterase 1 (TDP1): qHTS in cells in absence of CPT; DT40 Tdp1-/- hTDP1 cells, no CPT, ATP luminescence, 48 h; Potency, µM (doses to about 46.2 µM), inactives show top-dose activity change, negative = growth inhibition, usual class: inhibitors; 420,000 compounds, 15% hits; AID 686978, 2013; also: potency is read from the fitted curve at half-maximal effect; nearly all actives have a fitted effect of over 55% in size
#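 Luminescent ATP content (CellTiter-Glo) served as the growth readout. Knockout chicken DT40 cells expressing human TDP1 were exposed to compounds without camptothecin for a minimum 48 hr at 37 °C.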
# 12-LOX inh = inhibitors of human 12S-lipoxygenase ALOX12; P18054; 580,000 compounds, 1.1% hits; Potency, µM (top dose mostly 108 µM), without a hit: at the top dose activity change, negative = inhibition, hits mostly inhibitors; purified 12hLO, xylenol orange hydroperoxide absorbance; also: potency is read from the fitted curve at half-maximal effect
#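 Hydroperoxide product was detected by ferrous iron/xylenol orange as the 573 to 405 nm absorbance ratio. Arachidonic acid at 40 uM (final) was turned over for 30 min at room temperature by 150 nM human 12hLO, pH 7.0 Hepes buffer, after 15 min compound preincubation.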
# IL-1B inflam inh = blocks inflammasome-driven IL-1 beta release; THP-1 LPS/ATP IL-1B secretion, AlphaLISA, 16 h; stronger effect = lower value; activity change, % at 57.5 µM; 360,000 compounds, 4.7% hits; AID 743279; in the data active = activity change below about -50%; inconclusive = mostly about -30% to -49%
#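 THP-1 cells pretreated 1 hr with compounds (up to 57.5 uM final), then stimulated with LPS (250 ng/mL final) plus ATP (1.25 mM final); secreted IL-1B measured by AlphaLISA after 16 hr, decreased signal indicating inhibition.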
# DT40 TDP1 CPT = growth inhibition of DT40 Tdp1-/-;hTDP1 cells with camptothecin (screen for TDP1 inhibitors); Potency, µM (doses to about 46.2 µM), without a hit: at the highest dose activity change, negative = growth inhibition, usual class: inhibitors; 420,000 compounds, 12% hits; chicken DT40 Tdp1-/-;hTDP1 cells + 20 nM CPT, ATP luminescence, 48 h; also: potency is read from the fitted curve at half-maximal effect; nearly all actives have a fitted effect of over 55% in size
#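 Cell growth measured by CellTiter-Glo luminescence after a minimum 48 h, 37 C compound exposure with 20 nM CPT in Tdp1-knockout DT40 cells stably expressing hTDP1, seeded 400/well; qHTS titration format.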
# HT1080NT lethal = kills 2HG-producing HT-1080-NT fibrosarcoma cells | HT-1080-NT fibrosarcoma viability, CellTiter-Glo ATP luminescence, 48 h | Potency, µM (series often up to 46.1 µM), without a hit: at the highest dose activity, negative = less viability, most hits filed as cytotoxic | 360,000 compounds, 1.6% hits | AID 686970;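 also: NT is the 2HG producing partner of a matched IDH1 knockdown line; potency is read from the fitted curve at half-maximal effect; 0% = DMSO-treated cells and -100% = media-only wells without cells; nearly all actives have a fitted effect of over 55% in size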
#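 Compounds were tested in concentration-response format on HT-1080-NT cells for 48 hours at 37 degrees C. Cell viability came from CellTiter-Glo luminescence; curves were classified by r2, response magnitude and activity.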
# HT1080 IDH1KD tx = kills HT-1080 cells with IDH1 knockdown; HT-1080 IDH1 knockdown viability, ATP luminescence, 48 h; Potency, µM (doses to about 46.1 µM), inactives show at the highest dose activity, negative = toxicity, most hits filed as cytotoxic; 360,000 compounds, 2% hits; AID 686971;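 also: potency is read from the fitted curve at half-maximal effect; 0% = DMSO wells and -100% = cell-free medium wells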
#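 Knockdown cells (IDH1KD HT-1080) received compounds 2 h after plating at 750 cells/well and were kept 48 h at 37 °C in 5% FBS RPMI. A CellTiter-Glo luminescence read gave % activity for curve fitting.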
# Active calls of the source: *; ? = inconclusive; / = not tested or not shown; [ ] = dose if it differs, or a comment. This is one part of a sample in which hits are shown more often than they occur. Unless noted, calls follow the shape of the dose curve; as a rule, active = well fitted curve in the direction sought with a large enough effect; inconclusive = small, poorly fitted or top-dose-only effect, or another doubt; inactive = no such curve, though single readings can be large; an effect the other way counts as inactive or inconclusive. Unless noted, % is scaled to controls: 0 for no effect and ±100 for the full control effect.
SMILES,DT40 TDP1 no CPT,12-LOX inh,IL-1B inflam inh,DT40 TDP1 CPT,HT1080NT lethal,HT1080 IDH1KD tx
CCc1ccccc1NC(=O)CCCn1c(=O)c2cccn2c2ccccc21,16µM*,2%,/,?,/,/
C[C@@H](C(=O)NCc1c(F)cccc1Cl)N1C(=O)N2CCc3c([nH]c4ccccc34)[C@@]2(C)C1=O,21µM*,16%,-12,18µM*,-8%,-8%
COc1cc(OC)cc(C(=O)N[C@H](C(=O)NC23CC4CC(CC(C4)C2)C3)C(C)C)c1,?,0%,33,29µM*,-25%,-22%
COc1ccc(S(=O)(=O)N2CCC(C(=O)Oc3cccc(C)c3)CC2)cc1OC,10%,?,5,-10%,11%,-1%
COC(=O)c1c(C)[nH]c(C)c1C(=O)c1ccccc1Cc1ccccc1,7.3µM*,-4%,8,40µM*,-4%,-12%
CCOC(=O)c1cc(S(=O)(=O)N2CCN(c3ccccc3)CC2)[nH]n1,?,-21%,/,?,/,/
CC1CCN([C@@H]2[C@H](O)[C@H](CO)O[C@@H]2CNC(=O)c2ccccc2)CC1,/,14%[176 µM],/,/,/,/
Nc1nccnc1C(=O)NCC1(c2ccccc2)CC1,/,42%,/,/,/,/
O=C(/C=C/c1ccccc1Cl)c1cc(Br)ccc1O,/,-45%,/,/,/,/
Cc1ccc(N2CCN(c3nc4ccccc4c4nnc(C)n34)CC2)c(C)c1,-10%,-19%,/,-7%,/,/
CCCCN(CC)CCCNC(=O)c1cc2c(-c3ccc(OC)c(OC)c3)nn(C)c2s1,?,0%,-70*,?,?,?
CC(C)C[C@H](NC(=O)[C@@H]1Cc2c([nH]c3ccccc23)C2c3ccccc3C(=O)N21)C(=O)NCC1CCCO1 (some centres not stated),?,-30%,-20,16µM*,-7%,-9%
Cc1nn(-c2ccccc2)c2c1N(CC(=O)NCc1ccc(N(C)C)cc1)C(=O)CS2,18µM*,-28%,/,?,/,/
COc1ccc(C(=S)N2CCN(c3ccccc3C)CC2)cc1OC,?,-30%,?,?,-9%,-3%
COc1ccc(C)cc1NC(=O)N1CCN(C(=O)c2nsc3ccccc23)CC1,/,-20%,/,/,/,/
CC(=O)N(c1ccc(N(C(C)=O)S(=O)(=O)c2ccccc2)cc1)S(=O)(=O)c1ccccc1,?,2%,-2,-12%,-24%,?
COc1ccccc1N1CCN(C(=O)CCCCn2c(=O)[nH]c3ccsc3c2=O)CC1,16µM*,21%,0,?,2%,2%
COCCC1(CO)CCCN(C(=O)c2cc(C3CC3)[nH]n2)C1 (configuration not stated),/,-7%,/,/,/,/
Fc1ccc(CNC(=S)Nc2ccc(Cl)cc2Cl)cc1,?,-5%,-100*,?,-2%,1%
COc1cccc(CN(C)C(=O)C2CCCN(C(=O)c3ccc(Cl)cc3)C2)c1 (configuration not stated),?,14%,12,21µM*,-2%,5%
O=C(NCc1ccccc1)C1C(c2ccc3c(c2)OCO3)=Nc2ccccc2N1C(=O)c1cccc(C(F)(F)F)c1 (configuration not stated),?,?,-20,16µM*,-5%,-14%
NC(=O)CC(NC(=O)c1cccc(Br)c1)c1ccc(N2CCC(Br)CC2)c([N+](=O)[O-])c1 (configuration not stated),?,?,1,21µM*,3%,1%
